High-throughput results as filed in PubChem BioAssay.
CHT inh – inhibits the human high affinity choline transporter. B-score at 10 µM. Q9GZV3. 310,000 compounds, 0.86% hits. CHT-expressing cells, membrane potential dye, choline response; stronger effect = lower value;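 active = B-score over 3 SD under the library average, and starting fluorescence ratio not unusually high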;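 also: choline stimulus applied at its EC90 after an EC20 pre-addition; B-score computed on integrated fluorescence ratio after choline addition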
CHT allo act – allosterically activates the human high affinity choline transporter; Q9GZV3; CHT-expressing cells, membrane potential dye, choline EC20; stronger effect = higher value; LV-AA mutant CHT in HEK293 cells; B-score at 10 µM; 310,000 compounds, 0.49% hits;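 active = initial fluorescence not abnormally high and integrated response B-score, plate-corrected, over 3 SD above library mean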
EP2 modulator – modulates human prostaglandin E2 receptor EP2 signaling; 260,000 compounds, 0.83% hits; EP2-expressing cells, cAMP HTRF FRET, PGE2 co-stimulation; P43116; AID 940; induction, % at 25 µM;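 active = compounds whose cAMP rise, as percent of the full-agonist control response, exceeds 60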;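 also: rat C6 glioma line stably carrying human EP2 under a CMV promoter; the protocol text gives 20 µM as final concentration; 100% = response of wells given 1 µM PGE2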
Target sequence (P43116 whole entry, looked up): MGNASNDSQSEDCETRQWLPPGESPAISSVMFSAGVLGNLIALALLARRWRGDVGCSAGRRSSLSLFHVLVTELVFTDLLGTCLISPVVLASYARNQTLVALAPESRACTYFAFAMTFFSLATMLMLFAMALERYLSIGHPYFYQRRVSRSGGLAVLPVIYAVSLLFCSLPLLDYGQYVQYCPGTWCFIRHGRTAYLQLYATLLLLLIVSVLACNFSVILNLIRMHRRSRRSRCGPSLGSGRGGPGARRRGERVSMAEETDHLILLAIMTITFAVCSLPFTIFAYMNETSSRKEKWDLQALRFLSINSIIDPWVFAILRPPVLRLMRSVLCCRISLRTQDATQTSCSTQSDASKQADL
EP2 antag – EP2 receptor (human) inhibition | P43116 | C6 glioma cells expressing human EP2, cAMP TR-FRET; cells stimulated with saturating PGE2 | inhibition, % at 25 µM | 260,000 compounds, 0.52% hits | AID 1422;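 active = percent inhibition above 40 after rounding to a whole number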;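 also: rat C6 glioma host cells with rolipram phosphodiesterase inhibitor present; the protocol text gives 20 µM as final concentration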
Starred values were filed as active, the others as inactive; i = inactive; nt = no result shown; ! = not active in a repeat. In the library only some 2% were active in any assay of this set; here they are far more common.

SMILES | CHT inh | CHT allo act | EP2 modulator | EP2 antag
COc1ccc(N2CC(C(=O)OCC(=O)Nc3ccc(C)cc3)CC2=O)cc1 (stereo unspecified) | nt | nt | -9 | 7
C=CCN=C1S/C(=C/c2cccc([N+](=O)[O-])c2)C(=O)N1CC=C | i | i | 64* | 9
COP(=O)(OC)c1nc(-c2cccc3ccccc23)oc1N1CCCCC1 | i | i | 13 | 14
Cc1nnc(SCC(=O)Nc2ccccc2NC(=O)CSc2nnc(C)s2)s1 | i | i | 19 | 11
CCOC(=O)/C=C/S(=O)(=O)c1ccc(NC(C)=O)cc1 | -5.5* | i | 6 | 4
CCCSc1nc2sc3c(c2c(=O)n1C)CCCC3 | nt | nt | 65* | 11
CN(CCCNC(=O)c1ncoc1-c1cccs1)c1ccccc1 | nt | nt | -82 | 8
COc1ccc(-c2cc3nccc(C4CCN(C(=O)OC(C)(C)C)CC4)n3n2)cc1OC | nt | nt | 80* | nt
O=[N+]([O-])c1ccc(Sc2cccc[n+]2[O-])c2nonc12 | nt | nt | -48 | 116*
CCc1ccc2nc(/N=C(\N)NC(=O)c3ccccc3)nc(C)c2c1 | i | i | 18 | 9
Cc1ccc(S(=O)(=O)N2CCSC2)cc1C | i | i | -14 | 109*!
Cc1ccc(CN(C)C(=O)CC2C(=O)NCCN2CC2CCCCC2)cc1 (stereo unspecified) | i | i | -26 | 5
COc1cc(/C=C/c2nc3ccc([N+](=O)[O-])cc3s2)ccc1OCC(=O)O | i | i | 85* | 11
CC1=C(C)/C(=N\OS(=O)(=O)c2ccccc2)C=CC1=O | i | i | -80 | 89*
COc1ccc(C(=O)c2cc([N+](=O)[O-])ccc2N2CCCC2)cc1 | i | i | 5 | 7
CCc1cc2ccc(OC)cc2nc1SCC(=O)Nc1ccccc1C | nt | nt | 80* | 14
Clc1ccc(-c2nc3ccccc3n2OCc2ccccc2)cc1 | i | i | 63* | 2
CCOC(=O)c1cc(CC)sc1NC(=O)c1cc(OCC)c(OCC)c(OCC)c1 | i | i | 28 | 5
Nc1ccccc1SCC(=O)N1c2ccccc2Sc2ccc(C(F)(F)F)cc21 | nt | nt | 88* | 5
CN(c1ccc(OCC(=O)OCc2nnc(-c3ccccc3)o2)cc1)S(=O)(=O)c1ccc(Cl)cc1 | i | i | nt | nt
O=C(CN1C(=O)[C@H]2CCCN2C(=O)c2ccccc21)NC1CCCC1 | nt | nt | 13 | 5
Cc1cccc(N=N/C(=C\O)C(=O)c2cccs2)c1 | i | i | 64* | 7
O=C(Nc1ccc(F)cc1F)C1CCN(c2cnccn2)CC1 | nt | nt | 18 | 8
CN(C)c1ncnc2c1ncn2CCn1cnc2c(N(C)C)ncnc21 | nt | nt | 29 | 46*
C=CCSc1nc2c(c(=O)n(C)c(=O)n2C)n1Cc1ccccc1Cl | nt | nt | 93* | 8
SMILES | CHT inh | CHT allo act | EP2 modulator | EP2 antag
CC(=O)Nc1nnc(SCC(=O)c2ccc3c(c2)Cc2ccccc2-3)s1 | i | i | 61* | 13
Cc1ccc(C2=NOC(=O)/C2=C\C=C\c2ccccc2)cc1 | nt | nt | -38 | 98*
CSc1nnc(NC(=O)c2nc(S(=O)(=O)Cc3ccccc3)ncc2Cl)s1 | -9.2* | i | nt | nt
O=c1[nH]c(=S)[nH]c2c1CN(CCCN1CCOCC1)CN2 | nt | nt | -42 | 102*
O=C(Nc1ccc(-n2cnnn2)cc1)c1cc2nc(C3CC3)cc(C(F)(F)F)n2n1 | nt | nt | 15 | 9
CCCCCCCCCCCCCCCC[n+]1cccc2ccccc21 | i | 8.7* | -11 | 14
N#Cc1ccc(NC(=O)CSc2nc(N)c(C#N)cc2C#N)cc1 | nt | nt | -5 | 43*
CCCCNc1nc(-c2ccccc2)cc(C(F)(F)F)c1C(N)=O | i | i | 64* | 12
Oc1ccc(-c2nc3cnccn3c2NCC2CCCO2)cc1O (stereo unspecified) | nt | nt | -40 | 16
O=C(Nc1ccc(-c2noc(-c3cccs3)n2)cc1)c1cccnc1 | i | i | -7 | 69*
CN(C)CCN(Cc1cccc(Cl)c1)Cc1cccs1 | nt | nt | -56 | 4
Nc1c(S(=O)(=O)O)cc(S(=O)(=O)O)c2ccc(N=Nc3ccccc3)c(O)c12 | nt | nt | 1 | 52*
O=C(CCCOc1ccccc1)N1CCN(C(=O)c2ccco2)CC1 | i | i | 10 | 11
CCCn1c(=O)c(C(=O)NCCc2ccc(OC)cc2)c(O)c2ccccc21 | i | i | 71* | 9
ClC(Cl)(c1nnnn1-c1ccccc1)c1nnnn1-c1ccccc1 | i | i | -42 | 81*
COCCN(C(C)=O)c1nc(-c2ccc(OC)cc2)cs1 | nt | nt | 27 | 7
Cc1ccc2cc(C#N)c(N3CCCN(C(=O)C4CCCO4)CC3)nc2c1C (stereo unspecified) | -6.1* | i | 36 | 4
COc1ccc(OC)c(-c2csc(N)n2)c1 | nt | nt | -61 | 12
C=C(C)Cn1c(SCc2ccc(Cl)cc2)nc2c1c(=O)n(C)c(=O)n2C | nt | nt | 80* | 6
CSCC(C)N1CCC(Oc2cccc(C(=O)NCc3ccccn3)c2)CC1 (stereo unspecified) | -17* | i | nt | nt
CCOc1ccc(N/C(SCc2cccc([N+](=O)[O-])c2)=C(/C#N)C(N)=O)cc1 | i | i | -10 | 10
COC(=O)c1c(NC(=O)CN2CCOCC2)sc2c1CCC(C)C2 (stereo unspecified) | i | i | 61* | 5
COc1ccc(C)cc1NC(=O)Cn1nc(-c2cc(C)oc2C)cc(N)c1=O | nt | nt | -81 | 7
Clc1ccc2c(c1)N(CCCN1CCCC13CCCCC3)c1ccccc1S2 | nt | nt | -5 | 53*
N=c1c2c(n(Cc3ccccc3)c3c1CCC3)CCC2 | i | i | 10 | 8
SMILES | CHT inh | CHT allo act | EP2 modulator | EP2 antag
COc1ccc(Cl)cc1C(=O)Nc1ccccc1N1CCOCC1 | nt | nt | 55 | 18
CSc1nc(Oc2ccc(Cl)cc2)c2sccc2n1 | i | i | 64* | 11
O=C(NCCn1nc(-c2ccco2)ccc1=O)c1ccccc1F | nt | nt | -29 | 7
CC1CCc2c(sc3ncn4c(=O)n(CC(=O)N(C(C)C)C(C)C)nc4c23)C1 (stereo unspecified) | nt | nt | -14 | nt
C=CCNC(=O)c1c(NC(=O)COc2ccc(OC)cc2)sc2c1CCCC2 | nt | nt | 15 | 16
CCc1cc(-c2[nH]ncc2-c2ccc(OC)cc2)c(O)cc1O | i | i | nt | nt
O=C(NC1CCCC1)c1ccc(S(=O)(=O)N2CCCC2)cc1 | i | i | -2 | 7
O=C(Cc1c(F)cccc1Cl)Nc1ccccc1C(=O)N1CCCCC1 | i | i | nt | nt
O=C(NCCc1nc(-c2ccncc2)n[nH]1)C1(c2ccccc2F)CCCC1 | nt | nt | 2 | nt
COc1ccc(OC)c(Nc2nc(NCCC(C)C)nc(N)c2[N+](=O)[O-])c1 | i | i | 63* | 8
